Among the test systems are ZAK; ZAP70; p38-delta.
What all share (settings): concentration: 1 μM, replicates: in singlicate; n = 1
Another experiment has as its system T1, YES.
T1 construct: gene YES1

The subject of the next experiment is T2, YSK1.
T2 construct: gene STK25

For the next experiment, the system named is T3, YSK4.
T3 construct: gene MAP3K19

For a further experiment, the system named is T4, p38-alpha.
T4 construct: gene MAPK14

The next experiment relates to T5, p38-beta.
T5 construct: gene MAPK11

The test system of a further experiment is T6, p38-gamma.
T6 construct: gene MAPK12
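Also: KINOMEscan kinase panel screen.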

Regarding `O=C(Nc1ccc2c(c1)OCO2)NC1CCN(c2ccnc(Nc3ccc(F)cc3)n2)C1` (stereo not drawn) [GSK1379724], the “%Inh” value in the experiment on YES is recorded as 0%; in the experiment with YSK1, 0%; in the experiment with YSK4 it was 39%; in the experiment on ZAK, 28%; with ZAP70, 0%; with p38-alpha, 0%. Also, the figures for the “%Inh” value with p38-beta, in the experiment with p38-delta and in the experiment on p38-gamma were 0%, 37% and 0%, respectively.

In the case of `Nc1ncnc2[nH]c(-c3ccccc3)nc12` [AH5015], the “%Inh” value with YES came to 18%; in the experiment with YSK1, 0%; with YSK4 it was 94.4%; in the experiment on ZAK it was 33%; in the experiment with ZAP70, 0%; in the experiment with p38-alpha it was 0%. The “%Inh” value in the experiment on p38-beta is given as 0%; in the experiment with p38-delta, 6%; in the experiment on p38-gamma, 0%.

Turning to `O=C1NC(=O)C(N2CCc3ccccc32)=C1c1ccccc1Cl` [SB-373598], the “%Inh” value with YES is 10%; in the experiment on YSK1, 0%; in the experiment on YSK4 it was 0%; in the experiment on ZAK, 17%; with ZAP70 it was 0%; with p38-alpha it was 0%. Moreover, the entries for the “%Inh” value with p38-beta, in the experiment with p38-delta and with p38-gamma were 35%, 6% and 18%, respectively.

Turning to `C[C@@H]1CCCCN1c1cc(-c2ccc3c(N)n[nH]c3c2)nc(N)n1` [GSK2258759], the “%Inh” value in the experiment on YES was 14%; in the experiment with YSK1 it was 0%; in the experiment with YSK4 it was 0%; in the experiment on ZAK it was 0%; in the experiment on ZAP70 it was 0%; with p38-alpha, 80%. The “%Inh” value in the experiment with p38-beta came out at 0%; in the experiment with p38-delta it was 26%; with p38-gamma, 0%.

As for `Fc1cc(Cl)ccc1Nc1ccnc2cc(I)ccc12` [GW551191], the “%Inh” value stood at 15% in the experiment on YES; 0% in the experiment on YSK1; 49% in the experiment on YSK4; 20% in the experiment on ZAK; 0% with ZAP70; 30% with p38-alpha. The “%Inh” value in the experiment with p38-beta was found to be 0%; with p38-delta, 41%; with p38-gamma, 1%.

With `COc1cc2ncn(-c3cc(OCC4CCCO4)c(C(N)=O)s3)c2cc1OC` (stereo not drawn) [GSK204607], the “%Inh” value in the experiment with YES stood at 12%; with YSK1, 22%; in the experiment on YSK4 it was 53%; in the experiment with ZAK, 6%; in the experiment on ZAP70 it was 0%; in the experiment on p38-alpha, 0%. In addition, the “%Inh” value in the experiment with p38-beta came out at 0%; in the experiment on p38-delta it was 37%; with p38-gamma, 0%.

For `Cc1cccc(-c2nc(Nc3ccncc3)c3ccccc3n2)n1` [GW855857], the “%Inh” value was 0% with YES; 0% with YSK1; 0% in the experiment with YSK4; 4% with ZAK; 0% with ZAP70; 16% in the experiment with p38-alpha. For the same molecule, the figures for the “%Inh” value in the experiment on p38-beta, in the experiment on p38-delta and in the experiment on p38-gamma were 1%, 0% and 24%, respectively.

In the case of `Fc1cc(Cl)ccc1Nc1ccnc2cc(-c3ccc(CN4CCCCC4)o3)ccc12` [GW560116], the “%Inh” value is 1% in the experiment on YES; 17% with YSK1; 5% in the experiment on YSK4; 0% in the experiment with ZAK; 0% with ZAP70; 36% with p38-alpha. For the same molecule, the figures for the “%Inh” value with p38-beta, with p38-delta and with p38-gamma were 0%, 40% and 9%, respectively.

Consider `Nc1nc(-c2nccs2)c(-c2ccnc3ccccc23)s1` [GW693542], for which the “%Inh” value with YES was determined as 17%; in the experiment on YSK1, 10%; in the experiment on YSK4, 28%; in the experiment on ZAK it was 39%; in the experiment with ZAP70, 0%; in the experiment with p38-alpha, 0%. The “%Inh” value in the experiment on p38-beta was found to be 0%; with p38-delta it was 22%; in the experiment with p38-gamma, 30%.

For the molecule `CCn1c(-c2ccccn2)nc2cnccc21` [SB-736398], the “%Inh” value in the experiment on YES was 3%; in the experiment on YSK1, 100%; in the experiment with YSK4, 44%; in the experiment with ZAK, 5%; in the experiment with ZAP70, 6%; in the experiment with p38-alpha, 0%. The “%Inh” value with p38-beta turned out to be 0%; with p38-delta, 23%; in the experiment on p38-gamma, 0%.

Regarding `Cc1cccc(-c2cc(Nc3ccncc3)c3ccccc3n2)n1` [GSK223675], the “%Inh” value with YES worked out at 0%; in the experiment on YSK1, 8%; in the experiment on YSK4, 13%; in the experiment with ZAK, 82%; in the experiment with ZAP70, 0%; in the experiment on p38-alpha it was 12%. For the same molecule, the entries for the “%Inh” value with p38-beta, in the experiment on p38-delta and in the experiment with p38-gamma were 0%, 42% and 22%, respectively.

As to `Cn1cncc1-c1ccc2ncnc(Nc3ccc(OCc4ccccc4)cc3)c2c1` [GW320571], the “%Inh” value is 26% in the experiment with YES; 0% in the experiment on YSK1; 1% with YSK4; 17% with ZAK; 0% in the experiment with ZAP70; 0% in the experiment on p38-alpha. The “%Inh” value in the experiment on p38-beta worked out at 2%; with p38-delta it was 21%; in the experiment on p38-gamma, 0%.

For the molecule `CN(C)CCN(C)C(=O)c1cc(-c2ccncc2)c(-c2ccc(Cl)c(O)c2)o1.Cl.Cl` [SB-710397], the “%Inh” value in the experiment on YES was found to be 0%; with YSK1, 0%; in the experiment on YSK4, 57%; in the experiment on ZAK it was 41%; in the experiment on ZAP70, 35%; in the experiment on p38-alpha, 82%. For the same molecule, the “%Inh” value with p38-beta is recorded as 0%; with p38-delta it was 51%; with p38-gamma, 29%.

As for `COc1cc(Nc2nccc(N3CCC(NC(=O)Nc4cc(C)ccc4C)C3)n2)cc(OC)c1OC` (stereo not drawn) [GSK1379762], the “%Inh” value amounted to 10% in the experiment on YES; 0% in the experiment with YSK1; 27% in the experiment on YSK4; 3% in the experiment on ZAK; 0% in the experiment with ZAP70; 0% in the experiment with p38-alpha. Also, the “%Inh” value in the experiment on p38-beta came out at 0%; in the experiment on p38-delta, 32%; in the experiment with p38-gamma, 24%.

On to `Cc1cccc(-c2nc(Nc3cccc(C(N)=O)c3)c3ccccc3n2)n1` [GW876019], for which the “%Inh” value came to 19% in the experiment with YES; 12% with YSK1; 0% in the experiment with YSK4; 0% in the experiment with ZAK; 0% in the experiment on ZAP70; 0% with p38-alpha. Moreover, the “%Inh” value in the experiment with p38-beta was 34%; with p38-delta, 16%; in the experiment on p38-gamma, 58%.

Consider `Cc1ccccc1-n1cnc2c(N)ncnc21` [SKF-97510], for which the “%Inh” value is listed as 11% in the experiment with YES; 9% in the experiment on YSK1; 0% with YSK4; 9% in the experiment with ZAK; 0% in the experiment on ZAP70; 0% in the experiment on p38-alpha. Moreover, the “%Inh” value with p38-beta was 0%; in the experiment on p38-delta it was 0%; with p38-gamma it was 15%.

As for `CN1C(=O)C(Nc2ccc(Cl)c(C(=O)O)c2)=C(c2ccc(Cl)cc2)C1=O` [SB-404290], the “%Inh” value came out at 6% with YES; 0% with YSK1; 4% in the experiment on YSK4; 0% in the experiment with ZAK; 1% in the experiment on ZAP70; 5% in the experiment with p38-alpha. Further, the entries for the “%Inh” value in the experiment on p38-beta, with p38-delta and with p38-gamma were 2%, 0% and 27%, respectively.

Take `Cc1cc(N2Cc3ccccc3C2)nc(Nc2ccc(S(=O)(=O)N3CCOCC3)cc2)n1.Cl` [GSK1669917]: the “%Inh” value is 5% in the experiment with YES; 0% in the experiment on YSK1; 0% with YSK4; 0% in the experiment on ZAK; 0% in the experiment on ZAP70; 3% with p38-alpha. In addition, the “%Inh” value in the experiment with p38-beta is recorded as 0%; in the experiment on p38-delta, 46%; with p38-gamma it was 3%.

For the origin of these results see article PMC5540273 (PLoS ONE, 2017).
